Source: PubChem
PLK1 PBD block = blocks phosphopeptide binding to human PLK1 polo-box domain. AID 720504. 360,000 compounds, 2.8% hits. Potency, µM, inactives show max response, negative = inhibition, usual class: inhibitors. Plk1 PBD binding of FITC phosphopeptide, fluorescence polarization; note: series mostly up to about 57 µM; nearly all actives have a fitted effect of over 65% in size
12-LOX inh = blocks human arachidonate 12S-lipoxygenase; 580,000 compounds, 1.1% hits; purified 12hLO, xylenol orange hydroperoxide absorbance; P18054; Potency, µM (doses to about 108 µM), for the others: at the top dose activity change, negative = inhibition, actives largely listed as inhibitors
Target sequence (P18054 whole entry, looked up): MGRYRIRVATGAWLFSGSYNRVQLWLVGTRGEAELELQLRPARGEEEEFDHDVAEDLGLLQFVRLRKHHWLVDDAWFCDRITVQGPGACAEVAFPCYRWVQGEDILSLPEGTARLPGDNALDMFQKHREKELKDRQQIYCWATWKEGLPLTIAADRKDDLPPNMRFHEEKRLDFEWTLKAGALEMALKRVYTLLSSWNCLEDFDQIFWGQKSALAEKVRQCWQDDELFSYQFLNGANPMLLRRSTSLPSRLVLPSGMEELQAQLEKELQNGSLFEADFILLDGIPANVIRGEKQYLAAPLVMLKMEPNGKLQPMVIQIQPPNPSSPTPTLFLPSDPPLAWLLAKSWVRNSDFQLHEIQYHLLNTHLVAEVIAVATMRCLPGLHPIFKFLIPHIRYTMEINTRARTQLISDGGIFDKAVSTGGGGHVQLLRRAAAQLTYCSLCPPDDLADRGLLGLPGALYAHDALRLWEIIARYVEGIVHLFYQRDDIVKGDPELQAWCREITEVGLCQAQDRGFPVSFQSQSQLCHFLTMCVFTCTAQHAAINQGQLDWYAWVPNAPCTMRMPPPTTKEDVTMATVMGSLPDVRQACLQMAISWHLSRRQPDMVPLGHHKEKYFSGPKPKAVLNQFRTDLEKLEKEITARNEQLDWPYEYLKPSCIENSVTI
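Purified human 12hLO at 150 nM in 25 mM Hepes, 0.01% Triton X-100, pH 7.0, preincubated 15 min at room temperature with compound. Reaction started with 40 uM arachidonic acid, 30 min at room temperature. Hydroperoxide measured by Fe-xylenol orange, 573/405 nm absorbance ratio.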
Sfp inh = inhibitors of Bacillus subtilis Sfp phosphopantetheinyl transferase; Q9F4F7; Biochemical Sfp PPTase activity, qHTS; Potency, µM, inactives show largest response in the series, negative = inhibition, hits mostly inhibitors; 310,000 compounds, 3.5% hits; AID 1490;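 note: the enzyme is Sfp with the accession as filed and its product quenches rhodamine fluorescence; 0% = enzyme reaction without inhibitor and -100% = no enzyme wells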
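With Hepes-Na pH 7.6 buffer containing 10 mM MgCl2, Sfp (15 nM) modified BHQ-2-YbbR (12.5 uM) using rhodamine-CoA (5 uM). Two reads 30 minutes apart at 525/598 nm yielded each well's rate.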
VDR inh = inhibitors of human vitamin D receptor; P11473; VDR-SRC2-3 peptide fluorescence polarization, 2 h; Potency, µM, without a hit: max response, negative = inhibition, usual class: inhibitors; 400,000 compounds, 0.93% hits
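Measured by FP: displacement of SRC2-3 coactivator peptide from VDR by library compounds, following a two-hour ambient incubation.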
Starred values were filed as active, the others as inactive; ? = inconclusive; . = not tested or not shown; ! = not confirmed by another sample; [ ] = another dose, or the depositor's remark. The list is not random: actives were taken first. Their share in the collection is about 4.2%. Calls come from the whole dose curve; as a rule, active = well fitted curve in the direction sought with a large enough effect; inconclusive = small, poorly fitted or top-dose-only effect, or another doubt; inactive = no such curve, though single readings can be large; an effect the other way counts as inactive or inconclusive. Unless noted, % is set by controls: 0 for no effect and ±100 for the full control effect; potency is the fitted concentration of half-maximal effect.

SMILES	PLK1 PBD block	12-LOX inh	Sfp inh	VDR inh
O=C(c1ccco1)N(CCC(c1ccccc1)c1ccco1)Cc1ccccc1 (stereo not given)	?	?	50µM*	-18%
COc1cc(C2=NOC(C(=O)NCc3cccnc3)C2)cc(OC)c1OC (stereo not given)	-6%	0%	3%	-6%
Cc1ccc(NS(=O)(=O)c2cc(NC(=O)c3ccc4c(c3)NC(=O)CS4)ccc2C)c(C)c1	9.5µM*	?	10µM*	?
COc1ccc(OCC(=O)Nc2ccc(N3CCCCC3)cc2)cc1	?	-10%	-22%	?
Fc1ccc(/C=N/Nc2ccc(Cl)c(Cl)c2)cc1	.	2.2µM*	.	.
CCc1nn(CC(=O)N2CCN(C)CC2)c(=O)c2cccn12	-9%	-2%	3%	0%
Fc1ccccc1/C=N/n1c(C2CCCCC2)n[nH]c1=S	?	?	?	-14%
O=C(O)c1cccc(N/N=C/C2=C(Cl)c3cc(Cl)ccc3SC2)c1	21µM*	?	-22%	-12%
O=S1(=O)CC(O)C(N=Nc2c(O)n(Cc3ccccc3)c3ccccc23)C1 (stereo not given)	13µM*	-2%	0%	?
Cc1nc(-c2ccc(S(=O)(=O)N3CCN(c4cccc(C)c4C)CC3)cc2)co1	24µM*	?	-2%	?
C[C@]1(CO)[C@H]2Cc3sc(NC(=O)c4ccc(F)cc4)nc3[C@@H](CC(=O)NC3CCCC3)[C@]2(C)CC[C@H]1O	.	4%	.	.
CCCc1nc2sc3c(c2c(=O)[nH]1)CCCC3	27µM*	-3%	-3%	79µM*
O=C(O)c1ccc(-c2ccc(/C=C3\NC(=O)N(Cc4ccc(Cl)cc4)C3=O)o2)cc1	?	?	-18%	-9%
Cn1c(-c2csc(-c3ccccc3)n2)n[nH]c1=S	-26%	32µM*	-10%	-9%
N[C@H](C(=O)O)c1cccc(O)c1	.	6%	45µM*!	7%
CC(C)(C)S(=O)N1Cc2cc(C(=O)N3CCOCC3)nc(-c3cccc(Br)c3)c2[C@@H]1CCO (stereo not given in full)	-28%	5µM*	.	.
Nc1ccc(N2CCOCC2)c(S(=O)(=O)Nc2ccccc2Cl)c1	-4%	-8%	.	21%
Cn1nc(C(=O)OCCCc2ccccc2)c2ccccc2c1=O	.	1%	.	.
COc1cccc(/C=C/C(=O)c2c(O)cc(C)oc2=O)c1O	-12%	?	5%	?
CCOc1ccc2nc(NC(=O)Cc3cccs3)sc2c1	30µM*	.	1%	-2%
CCc1ccc(CN2CCC(Oc3ccc4ccccc4c3)(C(=O)O)CC2)nc1	.	4%	.	.
COc1cc(/C=N/N2CCN(Cc3ccc(Cl)cc3)CC2)cc(Br)c1O	3%	?	-4%	-5%
O=C(Cc1n[nH]c(=O)c2ccccc12)NCC(=O)N1CCN(c2ccccc2)CC1	.	11µM*	.	.
CCc1ccc([C@@H]2CC=C(C(=O)O)[C@H](c3ccc(Cl)cc3)N2S(=O)(=O)c2ccc(C)cc2)cc1	?	?	.	-28%
COC(=O)c1cccc(-c2ccc(C(c3c(C)[nH][nH]c3=O)c3c(C)[nH][nH]c3=O)o2)c1	24µM*	?	8.9µM*	-27%
SMILES	PLK1 PBD block	12-LOX inh	Sfp inh	VDR inh
CSc1ccc(CNC(=O)c2ncoc2-c2cccs2)cc1	.	-13%	.	.
Cc1ccc(CS(=O)Cc2ccc(C(=O)N3CCN(c4ccccc4)CC3)o2)cc1 (stereo not given)	-5%	22%	3%	-21%
CC(C)Cc1nc(N2CCN(C(=O)c3ccco3)CC2)c(C#N)c2c1CCC2	-14%	5%	45µM*	-18%
Cc1cc(C)n(-c2nc(C)nc(N)n2)n1	12µM*	-30%	-5%	-7%
NS(=O)(=O)c1cc(C(=O)OCCNC(=O)c2ccccc2)c(Cl)cc1Cl	-2%	0%	.	2%
COc1ccc(-c2csc(N3CCN(c4cc5c(cc4Cl)nc(-c4ccncc4)n5CCOCCO)CC3)n2)cc1	27µM*	-3%	45µM*	-24%
O=C(COc1ccc([N+](=O)[O-])cc1)NNC(=S)NC(=O)c1ccc(Br)cc1	13µM*	40µM*	45µM*	?
CC1=NN(c2ccc(Cl)cc2)C(=O)C1	2%	8%	16%	?
NC(Cn1ccc(=O)c(O)c1)C(=O)O (stereo not given)	.	.	6%	17%
CCOC(=O)c1cc(NCc2cccc3ccccc23)ccc1N1CCOCC1	.	-27%	.	.
CCn1c(CCNC(=O)c2ccc(F)cc2)nc2ccccc21	5%	-15%	-5%	-6%
O=C(/C=C/c1ccco1)N(Cc1ccccc1)C1CCS(=O)(=O)C1 (stereo not given)	-10%	?	25µM*	-5%
CCS[C@H]1CCN2C(=O)c3cc(-c4ccc(F)cc4F)ccc3NC(=O)[C@H]12	.	45µM*	.	.
CCC1C(=O)NCCN1C(=O)CCc1nnc(CCc2ccc(OC)cc2)o1 (stereo not given)	-4%	11%	21%	-3%
